The list is not random: actives were taken first. Their share in the collection is about 1.4%.
Sa RN4220 lethal – growth inhibition of S. aureus RN4220, primary screen, OD600; 16 h; inhibition, % (concentration not given with the values); actives 0.33% (n = 330,000); AID 1259311, 2017; in the data active means inhibition above about 85%;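 further: plate controls were untreated cells for no effect and reference antibiotic for full effect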
PfHsp40 rescue – rescue of yeast from PfHsp40 toxicity, primary screen, S. cerevisiae, ATP luminescence; S. cerevisiae expressing PfHsp40, growth rescue; AID 504582, 2011; growth rescue, % at 12.5 µM; actives 0.68% (n = 340,000); in the data active means growth rescue above about 28%, passing the limit was not always enough; inconclusive means no clear call, values can overlap the other calls;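 further: yeast W303a lacking pdr1 and pdr3 grown in galactose medium; growth measured after three days at 30 °C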
ugtP null kill – growth inhibition of ugtP-null S. aureus, primary screen, RN4220 ugtP deletion, OD600; actives 0.54% (n = 330,000); 16 h; growth inhibition, % (concentration not given with the values); in the data active means growth inhibition above about 68%;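 further: plate controls were untreated wells for no effect and antibiotic for full effect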
PrP UTR inh – inhibition of PrP 5' UTR reporter expression. cell-based PrP 5' UTR mRNA reporter, plate reader. inhibition, % (test concentration not listed). actives 0.35% (n = 340,000). AID 488862, 2010; in the data active means inhibition above about 52%; further: 0 = median of the neutral control wells
BJeLR lethal – MLPCN primary cell-based screen for lethality selective to Ras in HRASV12 cells. actives 0.17% (n = 300,000). inhibition, % (concentration not given with the values). BJeLR (HRASV12) viability, CellTiter-Glo ATP luminescence, 48 h. AID 1554, 2009; in the data active means inhibition above about 50%; inconclusive means no clear call, values can overlap the other calls
Yp Topo-I inh – Yersinia pestis topoisomerase I inhibitors, primary screen, biochemical, cleavage product accumulation, plate reader, single point | DNA topoisomerase I (Yersinia pestis CO92) | activity, % at 10 µM | Y. pestis Topo-I cleavage product accumulation | actives 0.064% (n = 360,000); in the data active means activity above about 50%, passing the limit was not always enough; inconclusive means no clear call, values can overlap the other calls
The depositor's hits bear a star; ? = inconclusive; · = no result given.

SMILES | Sa RN4220 lethal | PfHsp40 rescue | ugtP null kill | PrP UTR inh | BJeLR lethal | Yp Topo-I inh
CCNc1nc(NCC)nc(N(n2cnnc2)S(=O)(=O)c2ccc(C)cc2)n1 | 97* | 0 | 99* | -21 | 5 | 14
CC(C)(C)OC(=O)NC(Cc1ccccc1)C(=O)NC(CO)C(O)C1CC1C(=O)N1CCCC1 (stereo not drawn) | 7 | · | 4 | · | · | ·
CCC[C@@H](CN1CCC[C@H]1CN1C(N)=NC[C@H]1CC(C)C)N1C[C@@H]([C@H](C)CC)N(CCc2ccc(Cl)c(Cl)c2)C1=N | 100* | -1 | 100* | 22 | · | -5
CC1CN(C(C)CO)C(=O)c2cccc(NC(=O)CCCCCC(=O)Nc3ccccc3N)c2OC1CN(C)Cc1ccncc1 (stereo not drawn) | 4 | · | -5 | · | · | ·
CCc1nc(SCc2nc3ccccc3[nH]2)c2oc3ccccc3c2n1 | 11 | 41* | 8 | -22 | -7 | 38
COc1ccccc1NS(=O)(=O)c1cccc(C(=O)N/N=C/c2ccc(C)o2)c1 | · | -1 | · | -6 | -2 | 7
C=C(COC(=O)CCC(=O)O)CC1CC(O)[C@]2(C)OC3CC4OC5C[C@]6(C)O[C@]7(C)CCC8OC9C[C@]%10(C)OC%11C(C)=CC(=O)OC%11CC%10OC9CC(C)C8OC7CC6O[C@]5(C)CC=CC4OC3CC2O1 (stereo partly drawn) | 8 | · | 3 | · | · | ·
CC1=C[C@H]2OC(=O)[C@@H](C)[C@H]2C[C@@H]2[C@H]1C[C@@H](O)[C@@]2(C)O | · | 39* | · | -21 | -4 | 2
COc1ccc(NC(=O)CN2CCN(c3nc(-c4cccc(OC)c4)cs3)CC2)cc1 | 3 | -1 | 4 | 0 | -11 | -4
O=C(C1=C(c2ccccc2)C(=O)c2ccccc2C1=O)c1ccccc1 | 97* | 2 | 96* | -18 | 32 | 1
COc1ccccc1/C=C1\SC(=S)N(CCC(=O)NCCCn2ccnc2)C1=O | 7 | 2 | 12 | -1 | 78* | 24
CCC(C)C1NC(=O)C(CC(=O)O)NC(=O)c2cc([N+](=O)[O-])cc(I)c2NCCC(C(N)=O)NC1=O (stereo not drawn) | 6 | · | -3 | · | · | ·
CC(Oc1ccc(Cl)cc1Cl)c1nc(-c2ccc(NC(=O)c3cccnc3)cc2)no1 (stereo not drawn) | -11 | -1 | -15 | -14 | 72* | -10
CN(C(=O)c1cccc(Nc2ccc(-c3ccc4c(c3)OCCO4)nn2)c1)C1CCCCC1 | 88* | 4 | 99* | -38 | · | 17
COc1ccc(CC(=O)NN=C(C)c2ccccn2)cc1 | 5 | · | -1 | · | · | ·
S=c1nc(C2COc3ccccc3O2)[nH][nH]1 (stereo not drawn) | 7 | -2 | -1 | -51 | 4 | 0
NC(Cc1ccc(O)cc1)c1nnc(C(CCC(=O)O)NC(=O)C2CCNCC2)o1 (stereo not drawn) | 6 | · | -1 | · | · | ·
COc1cc(NC(=O)COC(=O)CNC(=O)c2ccc(Cl)cc2)c(C)cc1[N+](=O)[O-] | 1 | -1 | 2 | 5 | 1 | -9
CCOC(=O)CC(=O)CSc1nc2c(c(C)c1C#N)CCC2 | -4 | 31* | 5 | -3 | -6 | -1
O=[N+]([O-])c1cc(Br)c(Nc2ccccc2)c([N+](=O)[O-])c1 | 28 | 67* | 4 | -14 | 60* | -5
COc1ccc(-c2sc3ccccc3c2C#Cc2cncn2C)cc1 | 79 | 414* | 97* | -9 | · | 13
COCCOC(=O)c1[nH]c2c(c1C)C(=O)CC(c1ccco1)C2 (stereo not drawn) | 5 | 1 | -7 | -5 | 16 | 2
Cc1nc2ccccn2c1C(=O)NN=Cc1ccc([N+](=O)[O-])o1 | 98* | · | 82 | · | · | ·
Cc1ccc(N=c2ssnc2Cl)cc1 | 0 | -1 | -2 | -11 | 12 | 5
COc1ccc(NC(=O)/C(Cl)=C(/Cl)S(=O)Cc2ccccc2)cn1 (stereo not drawn) | 51 | 0 | 88* | 27 | 27 | 2
SMILES | Sa RN4220 lethal | PfHsp40 rescue | ugtP null kill | PrP UTR inh | BJeLR lethal | Yp Topo-I inh
O=C(O)c1cc(NCc2c(F)cccc2Cl)ccc1N1CCOCC1 | 6 | 105* | 6 | -5 | -6 | 4
COc1ccc(C(=O)NCC(c2cccs2)N2CCOCC2)cc1OC (stereo not drawn) | 3 | 1 | 5 | -18 | · | 7
CC(C)CC(=O)NC(=S)Nc1ccc(S(=O)(=O)N2CCCC2)cc1 | 4 | 0 | 87* | -12 | 6 | -8
COc1ccc(/C=C2/SC(=O)N(NS(=O)(=O)c3ccccc3)C2=S)cc1OC | 48 | 35* | 0 | -7 | -1 | 2
CC(C)CC(NC(=O)c1nc[nH]c1C(=O)NC(CCCCNC(=O)OC(C)(C)C)C(=O)OC(C)(C)C)C(=O)OCc1ccccc1 (stereo not drawn) | -4 | · | 4 | · | · | ·
Fc1ccccc1-c1csc(-c2cccnc2)n1 | 4 | 0 | 2 | -46 | 3 | 7
COc1ccc(C2C=CCN(CC(C)C)CC(=O)N2Cc2ccc(F)cc2)cc1 (stereo not drawn) | 9 | · | 7 | · | · | ·
COc1ccccc1NS(=O)(=O)c1cccc(C(=O)NN=Cc2ccc([N+](=O)[O-])o2)c1 | 98* | · | 99* | · | · | ·
CCC(C)n1c(=O)c(C(=O)Nc2ccccc2S(N)(=O)=O)c(O)c2ccccc21 (stereo not drawn) | 103* | 0 | 76 | 6 | -1 | 1
CCCCCCCCCCCCCCCC[n+]1ccccc1 | 100* | 1 | 100* | 10 | · | -21
Cc1cc(C)c2c(N=NN3CCCCC3)[nH]nc2n1 | 13 | 86* | 54 | -8 | 2 | -2
NS(=O)(=O)c1ccc(NC(=S)NC2CCCCCC2)cc1 | 2 | 0 | 1 | 4 | 1 | -11
O=[N+]([O-])c1ccc(NN=Cc2c[nH]c3ccccc23)c(S(=O)(=O)Nc2ccc(Cl)cc2)c1 | 81 | · | 99* | · | · | ·
CC(C)CN1CCC(=O)N(C(COc2ccccc2)Cc2ccccc2)CC1 (stereo not drawn) | 2 | · | 1 | · | · | ·
COc1ccc(SCC(Cc2ccccc2)N2CCC(C(C)(C)C)CCC2=O)cc1 (stereo not drawn) | 2 | · | 6 | · | · | ·
COc1ccc2c(c1)OC[C@H]1[C@H]2N2C(=O)c3cc(OC)ccc3NC(=O)[C@@]2(C)[C@H]1c1ccccc1 | · | 117* | · | -25 | · | 7
CON=C(C(=O)NC1C(=O)N2C(C(=O)O)=C(CSc3nc(=O)c(=O)[nH]n3C)CSC12)c1csc(N)n1 (stereo not drawn) | · | -1 | · | -9 | · | -1
Nc1ccc2c(c1)C(=O)C(=O)c1ccccc1-2 | 98* | 0 | 98* | -37 | 114* | -24
Cc1ccc(NC(=S)NC(=O)C2CCCCC2)c(Br)c1 | -1 | 7 | 87* | -62 | · | -2
CC(=O)OCC1=C(C(=O)O)N2C(=O)C(NC(=O)C(C)Cn3nc(C)c(Cl)c3C)C2SC1 (stereo not drawn) | 100* | -1 | 101* | -25 | -11 | 3
CC(NC(=O)c1nc[nH]c1C(=O)N1CCN(C(=O)OC(C)(C)C)CC1)C(=O)OC(C)(C)C (stereo not drawn) | 8 | · | 8 | · | · | ·
Oc1c(Br)cc(Br)cc1C=NNc1ccc(Cl)nn1 | 21 | · | 100* | · | · | ·
CCOC(=O)c1ccccc1Nc1cn(C(C)=O)c2ccccc12 | -7 | -1 | 22 | -26 | 5 | 19
O=C(Nc1ccccn1)C1CCC(=O)N1C(=O)OCc1ccccc1 (stereo not drawn) | 0 | · | -4 | · | · | ·

Screens: PubChem, several laboratories
